Results published in PubChem BioAssay (Tox21).
“And” between values parts separate entries of the source, which are not always exact repeats. Identical values can stand only once. Results filed as inconclusive are left out. Entries that show only a call come without a potency. Where a structure was tested more than once in an assay, its records may differ in their call. The source made the active and inactive calls. Calls come from the whole dose curve; as a rule, active = well fitted cell-killing curve with a large enough effect in the repeat runs; inconclusive = weak or mixed curves, or effect the other way; inactive = no such curve, though single readings can be large or run the other way.

Test: qHTS assay for identifying genotoxic compounds that show differential cytotoxicity against isogenic chicken DT40 cell lines with known DNA damage response pathways - wild type cell line (AID 743012); note: nearly all actives have a fitted effect of over 60% in size
Details: DT40 wild type chicken cells viability, CellTiter-Glo, 40 h; series mostly up to 68.4 µM
Text: U.S. Tox21 Program National Center for Advancing Translational Sciences [NCATS] NIH Chemical Genomics Center [NCGC] U.S. Environmental Protection Agency [EPA] National Institutes of Environmental Health Sciences [NIEHS] National Toxicology Program [NTP] U.S. Food and Drug Administration [FDA] Tox21 Assay Overview: DNA repair pathways play a critical role in cellular homeostasis by repairing DNA damage induced by endogenous processes and xenobiotics. Isogenic chicken DT40 cell lines deficient in different DNA repair pathways can be used to identify genotoxic compounds and aid in characterizing the nature of the DNA damage induced. Two DNA repair-deficient cell lines with disrupted genes, Rad54/Ku70 or Rev3, were used to screen the Tox21 10K compound library. Possible genotoxicity was based on the presence of a significant increase in cytotoxicity in one or more of the DNA repair-deficient cell lines compared to that observed in the parental DNA repair-proficient cell line. CellTiter Glo viability assay (Promega, Madison, WI) was used to measure cell viability in these cells after compound treatment. This assay includes the data from the wild type cell line.
Tox21 Assay Protocol Summary: 300 DT40 wild type cells in 5 uL/well were dispensed into white, solid-bottom 1536-well plates using a Multidrop Combi (ThermoFisher Scientific, Waltham, MA) dispenser. After the assay plates were incubated at 37 C/5% CO2 for approximately 0.5 hour, 23 nL of compounds dissolved in DMSO, positive controls or DMSO only was transferred into the assay plate by a pintool work station (Kalypsys, San Diego, CA). The assay plates were incubated at 37 C/5% CO2 for 40 hours. After 5 uL per well of CellTiter-Glo reagent was added into each well of the assay plates, the plates were incubated for 30 min at room temperature and the luminescence intensity of the plates was measured using a ViewLux (PerkinElmer, Shelton, CT) plate reader.
Potency is the fitted concentration of half-maximal effect.

**Q.** For CCCCC(CC)COC(C)=O (stereo not given), which Potency is on record?
**A.** inactive

**Q.** With COC(=O)c1ccccc1O as the molecule, how does the Potency read?
**A.** inactive

**Q.** For CCCCC/C=C\C/C=C\CCCCCCCC(=O)OC, which Potency is on record?
**A.** 30.6 µM (active)

**Q.** Which Potency does the source give for C=C(C)C(=O)OCCCCCCCCCCCC here?
**A.** inactive

**Q.** For COC(=O)Nc1nc2ccc(Sc3ccccc3)cc2[nH]1, which Potency is on record?
**A.** 403 nM (active) and 217 nM (active)

**Q.** For O=C(c1ccc(O)cc1)c1ccc(O)cc1O, which Potency is on record?
**A.** inactive

**Q.** With CCCCC(CC)COC(=O)/C=C\C(=O)OCC(CC)CCCC (stereo not given) as the molecule, how does the Potency read?
**A.** inactive

**Q.** For CCC(=O)O, which Potency is on record?
**A.** inactive

**Q.** With CC(=O)CCc1ccccc1 as the molecule, how does the Potency read?
**A.** inactive

**Q.** For O=C(Oc1ccccc1)c1ccc(O)cc1, which Potency is on record?
**A.** inactive

**Q.** Which Potency does the source give for CCOC(=O)/C=C\C(=O)OCC here?
**A.** inactive

**Q.** Which Potency does the source give for OCC1CCCO1 (stereo not given) here?
**A.** inactive

**Q.** Which Potency does the source give for O=[N+]([O-])c1cccc(Cl)c1 here?
**A.** inactive

**Q.** With CC#C[C@]1(O)CC[C@H]2[C@@H]3CCC4=CC(=O)CCC4=C3[C@@H](c3ccc(N(C)C)cc3)C[C@@]21C as the molecule, how does the Potency read?
**A.** 5.96 µM (active) and 30.6 µM (active)

**Q.** Which Potency does the source give for CC[Si](OC(C)=O)(OC(C)=O)OC(C)=O here?
**A.** inactive

**Q.** For c1ccc2[nH]cnc2c1, which Potency is on record?
**A.** inactive

**Q.** With CCOC(=O)[C@H](CCc1ccccc1)N[C@@H](C)C(=O)N1Cc2ccccc2C[C@H]1C(=O)O as the molecule, how does the Potency read?
**A.** inactive

**Q.** With O=C(Cl)c1c(Cl)c(Cl)c(C(=O)Cl)c(Cl)c1Cl as the molecule, how does the Potency read?
**A.** inactive

**Q.** Which Potency does the source give for Cc1cc(O)cc(C)c1Cl here?
**A.** inactive

**Q.** With Oc1ccc(OCc2ccccc2)cc1 as the molecule, how does the Potency read?
**A.** 2.54 µM (active) and 8.45 µM (active)

**Q.** With Cc1cc(NS(=O)(=O)c2ccc(N)cc2)no1 as the molecule, how does the Potency read?
**A.** inactive

**Q.** Which Potency does the source give for CCCCCCOC(C)=O here?
**A.** inactive

**Q.** Which Potency does the source give for O=S(=O)(O)c1cc(S(=O)(=O)O)c2c(N=Nc3ccccc3)c(O)ccc2c1 here?
**A.** inactive

**Q.** With c1ccc2ccccc2c1 as the molecule, how does the Potency read?
**A.** inactive

**Q.** With COCC(=O)O as the molecule, how does the Potency read?
**A.** inactive

**Q.** For CC1=C(CC(=O)O)c2cc(F)ccc2/C1=C\c1ccc(S(C)=O)cc1 (stereo not given), which Potency is on record?
**A.** inactive and 68.6 µM (active)

**Q.** With O=C1CCCCC1 as the molecule, how does the Potency read?
**A.** inactive

**Q.** With CCCCOCCOCCOC(=O)CCCCC(=O)OCCOCCOCCCC as the molecule, how does the Potency read?
**A.** inactive

**Q.** With CC(C)(C)C1CCC(O)CC1 (stereo not given) as the molecule, how does the Potency read?
**A.** inactive

**Q.** Which Potency does the source give for Clc1ccc(Cl)c(Cl)c1Cl here?
**A.** inactive

**Q.** Which Potency does the source give for CC(C)NCC(O)COc1cccc2ccccc12 (stereo not given) here?
**A.** inactive

**Q.** With CCCCCCCCCCC=CC1CC(=O)OC1=O (stereo not given) as the molecule, how does the Potency read?
**A.** inactive

**Q.** For CCCCCCCCCCCCN, which Potency is on record?
**A.** inactive and 15.4 µM (active)

**Q.** With O=[N+]([O-])C(CO)(CO)CO as the molecule, how does the Potency read?
**A.** inactive and 68.6 µM (active)

**Q.** With COC(=O)c1ccc(C(=O)OC)cc1 as the molecule, how does the Potency read?
**A.** inactive

**Q.** For CC1=CC[C@H]2C[C@@H]1C2(C)C, which Potency is on record?
**A.** inactive

**Q.** Which Potency does the source give for O=S(=O)(Oc1ccc(Cl)cc1Cl)c1ccccc1 here?
**A.** inactive

**Q.** For C=C(C)C(=O)OCCC[Si](OC)(OC)OC, which Potency is on record?
**A.** inactive

**Q.** For Cc1cc(O)c2c(c1)C(=O)c1cc(O)cc(O)c1C2=O, which Potency is on record?
**A.** 27.3 µM (active)

**Q.** For Cc1ccc(N)c(S(=O)(=O)O)c1, which Potency is on record?
**A.** inactive
